Measured values published in PubChem BioAssay (EPA / NIEHS).
Calls of active or inactive are those of the source. Rule for the calls: active = hit-call score of the fitted dose curve at least 0.9, where 1 is the maximum; inactive = score below 0.9.

Each molecule was assayed on Vascular cell adhesion molecule 1 (VCAM1), VCAM1 (gene 7412) (assay: BSK_IMphg_VCAM1: BioMAP Diversity Plus: IMphg Assay for Vascular cell adhesion molecule 1 (VCAM1) Biomarker Activity (AID 2284286)). Details: primary human endothelial cells with macrophages.
Description: BSK_IMphg is a cell-based, multiplexed-readout assay that uses venular endothelial cells and macrophages, a human vascular primary cell, with measurements taken at 24 hours after chemical dosing in a microplate: 96-well plate.BSK_IMphg_VCAM1 is an assay component measured in the BSK_IMphg assay. It measures VCAM-1 antibody related to regulation of gene expression using ELISA technology.Data from the assay component BSK_IMphg_VCAM1 was analyzed at the endpoint, BSK_IMphg_VCAM1, in the positive analysis fitting direction relative to DMSO as the negative control and baseline of activity. Using a type of binding reporter, gain or loss-of-signal activity can be used to understand protein changes. To generalize the intended target to other relatable targets, this assay endpoint is annotated to the 'cell adhesion molecules' intended target family, where the subfamily is 'Immunoglobulin CAM'.
The levels of cell surface (or secreted, indicated by the prefix "s") biomarker endpoints were measured by ELISA. Overt cytotoxicity to cells in confluent adherent cultures (all systems other than the BT system) was assessed by measuring total protein levels using sulforhodamine B (SRB) staining in parallel cultures at the time of biomarker measurements, indicated as SRB endpoints. For proliferation assays for adherent cell types, individual cell types are cultured at sub-confluence and relative cell numbers quantified by SRB staining at time points optimized for each system (48 h: 3C and CASM3C systems; 72 h: BT and HDF3CGF systems; 96 h: SAg system). SRB was performed by staining cells with 0.1% SRB after fixation with 10% TCA and reading wells at 560 nm.Viability and proliferation of PBMC (T cells) was quantified by Alamar Blue reduction for the SAg and BT systems. For PBMC viability (referred to as PBMC Cytotoxicity within the assay endpoint names), cells were plated (75,000/well in a 96-well plate) and then chemical samples added for 1 h before addition of activators, SEB and TSST-1 (20 ng/mL final concentration each). Cells were incubated for 90 h. Then, Alamar Blue (20 uL/well) (Invitrogen, Cat DAL1100) was added for 6 h, and the plates were read with a fluorescence microplate reader at 546/580 nm (excitation/emission). For PBMC proliferation, cells were plated and activated as above but incubated for only 16 h prior to addition of Alamar Blue. Plates were read after 6 h.

| SMILES | outcome |
| --- | --- |
| FC(F)(F)C(F)(F)C(F)(F)C(F)(F)C(F)(F)C(F)(F)I | inactive |
| O=C(Cl)C(F)(F)C(F)(F)C(F)(F)C(=O)Cl | inactive |
| FC(F)=C(F)C(F)(F)C(F)(F)C(F)(F)C(F)(F)C(F)(F)C(F)(F)F | inactive |
| FC(F)(F)COC(OCC(F)(F)F)OCC(F)(F)F | inactive |
| C[Si](C)(C)C(F)(F)C(F)(F)C(F)(F)F | inactive |
| OCCC(F)(F)C(F)(F)C(F)(F)C(F)(F)F | inactive |
| NCC(F)(F)C(F)(F)C(F)(F)C(F)(F)F | inactive |
| FC(F)C(F)(F)COCC1CO1 (stereo not given) | inactive |
| OC(O)(C(F)C(O)(O)C(F)(F)F)C(F)(F)F | inactive |
| O=S(=O)(O)CCC(F)(F)C(F)(F)C(F)(F)C(F)(F)C(F)(F)C(F)(F)F | inactive |
